Reference: PubChem BioAssay (NCATS)
Records with an inconclusive call do not appear. Calls of active or inactive are those of the source. Unless noted, calls follow the shape of the dose curve; as a rule, active = well fitted curve in the direction sought with a large enough effect; inconclusive = small, poorly fitted or top-dose-only effect, or another doubt; inactive = no such curve, though single readings can be large; an effect the other way counts as inactive or inconclusive.

Tests used:
[1] = molecular target: Glucocorticoid receptor (Homo sapiens) (UniProt P04150); assay: GR-GFP Redistribution (AID 450;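 active = compounds whose dose series gives a full or clear partial fitted curve of increased nuclear translocation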; also: potency is read from the fitted curve at half-maximal effect); conditions: U2OS GR-GFP nuclear translocation, laser cytometry, 2 h
Sequence of Glucocorticoid receptor (Homo sapiens) (P04150 whole entry, looked up, the tested form may be a part): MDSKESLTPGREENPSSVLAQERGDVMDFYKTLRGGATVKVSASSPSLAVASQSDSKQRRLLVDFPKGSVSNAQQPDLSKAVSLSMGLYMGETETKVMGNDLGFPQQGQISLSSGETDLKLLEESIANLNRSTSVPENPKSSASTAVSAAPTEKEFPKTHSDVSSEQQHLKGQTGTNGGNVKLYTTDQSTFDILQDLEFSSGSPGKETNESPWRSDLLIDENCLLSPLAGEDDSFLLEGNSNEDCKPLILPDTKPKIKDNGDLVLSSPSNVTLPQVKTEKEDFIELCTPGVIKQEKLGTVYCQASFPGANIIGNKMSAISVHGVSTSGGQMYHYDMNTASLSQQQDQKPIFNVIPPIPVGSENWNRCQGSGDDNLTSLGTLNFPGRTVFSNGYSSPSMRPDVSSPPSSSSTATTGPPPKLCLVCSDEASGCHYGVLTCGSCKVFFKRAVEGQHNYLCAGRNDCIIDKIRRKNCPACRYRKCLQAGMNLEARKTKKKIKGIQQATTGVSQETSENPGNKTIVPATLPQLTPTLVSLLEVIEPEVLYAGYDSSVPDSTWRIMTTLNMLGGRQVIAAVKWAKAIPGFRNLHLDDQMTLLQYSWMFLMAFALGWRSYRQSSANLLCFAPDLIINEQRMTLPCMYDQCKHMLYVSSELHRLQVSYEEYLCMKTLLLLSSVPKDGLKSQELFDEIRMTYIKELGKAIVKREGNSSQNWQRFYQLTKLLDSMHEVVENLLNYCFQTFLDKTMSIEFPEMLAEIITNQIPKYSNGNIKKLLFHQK

[2] = molecular target: Glucocorticoid receptor (Homo sapiens) (UniProt P04150); assay: GR-EFC Redistribution (AID 451; calls by dose curve; also: potency is read from the fitted curve at half-maximal effect); conditions: CHO-K1 GR-EFC translocation, beta-gal luminescence, 2 h
How it was run: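 CHO-K1 cells expressing nuclear EA and GR-ED fragments of b-gal; compounds titrated up to 46 uM final, 2 h at 37 C. GR nuclear translocation read as complemented b-gal luminescence after 1 h RT detection.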

[3] = molecular target: 3',5'-cyclic-AMP phosphodiesterase 4B (Homo sapiens) (UniProt Q07343); assay: qHTS Assay for Inhibitors of PDE-IV (AID 607; active = well fitted activation curve with a large enough effect in the main read-out, with a control signal flat, not every such curve was filed as active)
Sequence of 3',5'-cyclic-AMP phosphodiesterase 4B (Homo sapiens) (Q07343 whole entry, looked up): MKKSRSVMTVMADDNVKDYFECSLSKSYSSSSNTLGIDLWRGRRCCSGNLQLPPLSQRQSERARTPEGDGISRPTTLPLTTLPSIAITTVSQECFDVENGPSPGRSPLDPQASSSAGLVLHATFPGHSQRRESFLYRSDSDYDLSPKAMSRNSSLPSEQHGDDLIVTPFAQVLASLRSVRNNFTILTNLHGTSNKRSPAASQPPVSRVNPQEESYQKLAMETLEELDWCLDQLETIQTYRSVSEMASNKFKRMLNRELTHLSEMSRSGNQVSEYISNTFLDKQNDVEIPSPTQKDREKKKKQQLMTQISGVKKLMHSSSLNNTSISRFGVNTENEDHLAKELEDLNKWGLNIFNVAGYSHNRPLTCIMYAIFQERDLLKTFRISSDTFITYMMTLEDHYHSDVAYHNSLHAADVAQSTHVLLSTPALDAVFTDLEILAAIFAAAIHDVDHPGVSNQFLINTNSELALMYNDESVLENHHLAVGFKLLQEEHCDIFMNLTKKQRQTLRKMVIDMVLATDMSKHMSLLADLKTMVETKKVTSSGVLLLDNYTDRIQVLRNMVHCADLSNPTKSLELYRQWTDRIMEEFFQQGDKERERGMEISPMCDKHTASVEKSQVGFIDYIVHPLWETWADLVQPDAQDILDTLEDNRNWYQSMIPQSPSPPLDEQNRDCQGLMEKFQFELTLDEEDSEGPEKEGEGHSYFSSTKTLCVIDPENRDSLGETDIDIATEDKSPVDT
How it was run: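 The readout is membrane depolarisation from a cAMP-sensing CNG channel, detected with a potential dye at ex 535/em 590. Cells were HEK293-derived (endogenous PDE-IV) at 1000 cells/well, titrated up to 22.9 uM final.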

[4] = molecular target: DNA dC->dU-editing enzyme APOBEC-3G (Homo sapiens) (UniProt Q9HC16); assay: qHTS for inhibitors of Vif-A3G interactions: Validation (AID 588379)
Sequence of DNA dC->dU-editing enzyme APOBEC-3G (Homo sapiens) (Q9HC16 whole entry, looked up): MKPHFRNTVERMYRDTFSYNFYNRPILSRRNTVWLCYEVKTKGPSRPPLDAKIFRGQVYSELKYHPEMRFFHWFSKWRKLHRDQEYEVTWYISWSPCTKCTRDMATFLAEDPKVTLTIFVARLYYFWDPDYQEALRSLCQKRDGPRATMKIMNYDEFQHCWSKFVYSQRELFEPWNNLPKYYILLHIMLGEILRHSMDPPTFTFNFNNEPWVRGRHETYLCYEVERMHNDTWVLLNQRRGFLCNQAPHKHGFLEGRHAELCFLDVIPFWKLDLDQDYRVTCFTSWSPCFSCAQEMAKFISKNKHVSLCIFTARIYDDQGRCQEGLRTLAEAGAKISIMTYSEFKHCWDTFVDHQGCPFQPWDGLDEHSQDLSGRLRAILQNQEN
How it was run: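 HeLa cells stably expressing Vif and A3G-eYFP, 700 cells/well, incubated overnight at 37 deg C, then exposed to compound overnight at 37 deg C. Inhibition of Vif-mediated degradation read as increased yellow fluorescence (Ex 488/Em 500-530) by laser-scanning cytometry.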

[5] = tested on: Zika virus NS2B-NS3 protease; assay: Primary screen GU AMC qHTS for Zika virus inhibitors (AID 1347154); also: nearly all actives have a fitted effect of over 70% in size
How it was run: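 Unlinked Zika NS2B hydrophilic domain–NS3 protease complex at 25 nM in 10 mM Tris-HCl pH 8.0, 0.01% Tween 20, with an AMC peptide substrate. Fluorescence change (340/450 nm) over 15 min at room temperature, normalized to controls, fitted to 4-parameter Hill.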

[6] = Primary qHTS for small molecule stabilizers of the endoplasmic reticulum resident proteome: Secreted ER Calcium Modulated Protein (SERCaMP) assay (AID 1508630)
How it was run: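 GLuc-SERCaMP-expressing SH-SY5Y cells, pretreated 16 h with compound, are challenged with thapsigargin to empty ER calcium stores; after 4 h, coelenterazine is added directly to the medium and luminescence is imaged.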

Measured: Potency

Cn1ccc2cc(NC(=O)Nc3cccnc3)ccc21
inactive: [1] > 46 µM | [2] > 46 µM | [3] | [4] | [5] | [6]
